PubChem BioAssay AID493191 (Broad Institute, 2011)
Screen size: about 1,300 compounds; about 330 (25%) were called active. The rule behind the calls is not given here. A selection follows. Entries with a potency or affinity are not part of this list.

Experiment: growth inhibition of MALME3 cells – cell-based, CellTiter-Glo, cherry-picked, orthogonal assay for MITF inhibitor project, dose response (AID 493191)
Conditions: MALME3 melanoma viability, CellTiter-Glo luminescence, 24 h; series mostly up to 35 µM

SMILES | outcome
Cc1cc(C(=O)O/N=C(\N)c2ccncc2)ccc1[N+](=O)[O-] | inactive
Cc1c(NC(=O)C(C)OC(=O)c2ccc([N+](=O)[O-])s2)c(=O)n(-c2ccccc2)n1C (stereo not drawn) | inactive
CCCCOc1ccc(-c2ncc([N+](=O)[O-])cn2)cc1 | inactive
CC(C)(C)N=Cc1cc(-c2ccccc2)sc1O | inactive
O=C(N/N=C/c1ccc([N+](=O)[O-])o1)c1sc2ccccc2c1Cl | inactive
C(#Cc1ccccc1)C[N+]1(CC#Cc2cccc3ccccc23)CCCC1 | inactive
CSCCNC(=O)c1ccc2nc(Cc3ccccc3F)oc2c1 | inactive
O=C(CSC(=S)N1CCCCC1)c1c(F)cccc1F | inactive
CN(Cc1ccccc1)C1=CC(=[N+]2CCCCC2)CC(C)(C)C1 | inactive
CCOc1cccc(C(=O)NC2=NCCS2)c1 | inactive
CCOC(=O)N1CCC(NC(=O)C2CCCN(Cc3nc(-c4cccc(C)c4)oc3C)C2)CC1 (stereo not drawn) | inactive
[2H]C(CCOS(N)(=O)=O)c1ccc(C(C)(C)C)cc1 (stereo not drawn) | inactive
N/C(=N\OC(=O)c1ccc([N+](=O)[O-])cc1)c1ccc(Br)cc1 | inactive
COc1cc(/C=C/C(=O)N2CCC=CC2=O)cc(OC)c1OC | inactive
c1ccc(C[n+]2cccc3c4ccccc4ccc32)cc1 | inactive
CCCCN(CC)CCCNC(=O)c1cc2c(=O)n(CC)c3ccccc3c2s1 | inactive
CC1(C)CC(=O)C=C(NC2=CC3OC(c4ccccc4)OCC3OC2=O)C1 (stereo not drawn) | inactive
C(=N\Nc1cc(N2CCCCC2)ncn1)/c1ccco1 | inactive
Clc1ccc(-c2nc(-c3ccncc3)no2)c(Cl)c1 | inactive
O=C(Cc1cccs1)NCc1ccc(Cl)cc1Cl | inactive

SMILES | outcome
CC(C)n1cc(/C=C/c2cc[n+](C)cc2)c2ccccc21 | inactive
O=C(Nc1nc(-c2ccccn2)cs1)c1ccc(F)c(S(=O)(=O)N2CCOCC2)c1 | inactive
Cc1ccc(-c2cn3cc(C)ccc3n2)cc1 | inactive
O=C(CSc1ccccn1)c1ccc2c(c1)OCO2 | inactive
COc1cccc(NC(=O)c2cc3c(=O)n4ccccc4nc3n(CC(C)C)c2=N)c1 | inactive
CCOC(=O)N1C(=O)[C@](CC)(c2ccccc2)N1C(=O)OCC | inactive
CCOC(=O)c1cn2nc(Oc3ccccc3)ccc2n1 | inactive
C/C(=N\Nc1cc(N2CCOCC2)ncn1)c1ccccc1 | inactive
CC1(C)Cc2c(sc(NC(=O)Nc3ccccc3)c2C(N)=O)CO1 | inactive
Cc1ccc(C)c(S(=O)(=O)N2CCN(Cc3ccc(O)c4ncccc34)CC2)c1 | inactive
O=S(=O)(c1ccc(Cl)cc1)N1CCN(Cc2ccc(O)c3ncccc23)CC1 | inactive
CN(C)CCNC(=O)COc1ccc(C23CC4CC(CC(C4)C2)C3)cc1 | inactive
CN(C)c1ccc(/C=C2\SC(=O)N(CCc3nnc(N)s3)C2=O)cc1 | inactive
Cc1[nH]n(-c2ccccc2)c(=O)c1N=Nc1cccc(C(=O)O)c1 | inactive
C/C(=C\c1ccccc1)C(=O)Nc1ccc(Cl)cn1 | inactive
O=[N+]([O-])c1cc(CN2CCN(c3ccccc3)CC2)c(O)c2ncccc12 | inactive
O=[N+]([O-])c1ccccc1OCCCOc1cccc2cccnc12 | inactive
Cc1ccc(-c2cn(-c3ccc(SC(F)F)cc3)c3[n+]2CCC3)cc1 | inactive
C#CC(=O)N(c1ccc(OC)cc1OC)C(C(=O)NC1CCCC1)c1cccs1 (stereo not drawn) | inactive
C#CC(=O)N(c1ccc(OC)c(OC)c1)C(C(=O)NC1CCCC1)c1cccs1 (stereo not drawn) | inactive

SMILES | outcome
COc1ccc(N(CC(=O)NCC2CCCO2)S(=O)(=O)c2ccccc2)cc1OC (stereo not drawn) | inactive
Cc1ccc(NC(=O)c2ccc(OCC3CCCO3)cc2)c(C)c1 (stereo not drawn) | inactive
CN(C)/C=N/c1ncc(C(=O)c2ccccc2)s1 | inactive
Cc1ccc2nc(Cc3ccc(N)cc3)oc2c1 | inactive
CCc1nc2oc3ccccc3c(=O)c2cc1C(=O)OC | inactive
COc1ccc(N(C(=O)CCl)C(C(=O)NC2CCCCC2)c2cccnc2)cc1 (stereo not drawn) | inactive
COCCN(C(=O)CCl)C(C(=O)NC1CCCCC1)c1ccccc1C (stereo not drawn) | inactive
COc1ccc(C(C(=O)NC2CCCCC2)N(C(=O)CCl)c2ccc(OC)cc2)cc1 (stereo not drawn) | inactive
Cc1cc(NC(=O)c2ccc(Cl)cc2Cl)no1 | inactive
COCn1c(COc2ccccc2)nc2ccccc21 | inactive
COc1ccc(Br)cc1/C=C/C(=O)c1ccc(NC(C)=O)cc1 | inactive
O=C(N/N=C/c1ccccc1Cl)c1n[nH]c2c1CCCC2 | inactive
Nc1c(N(CCC2=CCCCC2)C(=O)COc2ccc([N+](=O)[O-])cc2)c(=O)[nH]c(=O)n1Cc1ccccc1 | inactive
Nc1ccc(Oc2cccc(Oc3ccc(N)cc3)c2)cc1 | inactive
O=[N+]([O-])c1ccc(Sc2cc[n+]([O-])c3ccccc23)c([N+](=O)[O-])c1 | inactive
Cc1ccc(O)c(NC(=O)c2ccc3c(c2)C(=O)N(CC(C)C)C3=O)c1 | inactive
O=C(Nc1ccc2c(c1)OCCO2)c1cccc(Cl)c1Cl | inactive
O=C(Nc1ccc2nc3n(c(=O)c2c1)CCCC3)c1cc([N+](=O)[O-])ccc1F | inactive
